From PubChem
TRHR enhancer: allosterically enhances the human TRH receptor; enhancement, % at 2 µM; P34981; 360,000 compounds, 0.66% hits; TRHR cells, fluo-8 calcium fluorescence, EC20 TRH enhancement; AID 493056; in the data active means enhancement above about 30%; further: 0% is about no effect
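Enhancer read-out: after compound pinning and an initial kinetic agonist-mode read, an EC20 of TRH (10 nM final) was injected and fluo-8 calcium signal (Ex 480/Em 530) followed at 1 s/cycle for 100 cycles in TRHR-expressing cells.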
TRHR agonist: TRH receptor (human) agonism; TRHR cells, calcium flux fluo-8, FDSS agonist mode; activation, % at 2 µM; 360,000 compounds, 0.18% hits; AID 493084; further: 0% is about no effect
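Agonist-mode FDSS calcium read (Ex 480/Em 530, 1 s cycles) in 1536-well TRHR cells with fluo-8 dye, after 10-cycle baseline and 23 nL compound addition; TRH at EC20 (10 nM final) added afterwards for the enhancer phase.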
D1 antag: antagonists of human D1 dopamine receptor; AID 504652; HEK293 TREx D1 cells, calcium flux, dopamine EC80; stronger effect = lower value; P21728; activity change, negative = inhibition, % at 10 µM; 360,000 compounds, 3.2% hits; in the data active means activity change below about -30%; further: on the % scale 0 is the no-effect control and ±100 the full control effect
Target sequence (P21728 whole entry, looked up): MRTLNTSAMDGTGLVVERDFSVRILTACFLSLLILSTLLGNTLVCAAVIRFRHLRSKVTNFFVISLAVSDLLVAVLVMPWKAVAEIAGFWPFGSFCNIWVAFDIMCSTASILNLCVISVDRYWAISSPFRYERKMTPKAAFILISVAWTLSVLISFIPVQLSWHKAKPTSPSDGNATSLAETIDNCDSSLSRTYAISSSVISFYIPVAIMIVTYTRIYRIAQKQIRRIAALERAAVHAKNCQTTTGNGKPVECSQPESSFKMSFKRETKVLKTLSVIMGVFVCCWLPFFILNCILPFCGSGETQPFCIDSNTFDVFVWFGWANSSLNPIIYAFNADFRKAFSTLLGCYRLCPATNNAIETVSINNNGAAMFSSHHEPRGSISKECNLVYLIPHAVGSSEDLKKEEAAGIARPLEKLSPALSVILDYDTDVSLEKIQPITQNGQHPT
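Tetracycline-induced HEK293 T-REx cells with force-coupled D1 receptor were loaded with a no-wash calcium dye. Compound was added after a 10 s baseline and read kinetically for 180 s; EC80 dopamine was then added and calcium flux followed another 180 s.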
D1 ag: human D1 receptor agonism. P21728. HEK293 T-REx D1 cells, calcium flux, agonist mode. activation, % at 2 µM. 360,000 compounds, 1% hits; further: 0% is about no effect
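Agonism was scored from calcium flux recorded over 180 s (1 read/s) after pintool compound addition, following a 10-cycle baseline. Cells were inducible force-coupled HEK293 TREx D1, plated overnight at 30 C and loaded with no-wash calcium dye.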
D1 potentiator: potentiators of human D1 dopamine receptor; P21728; HEK293 TREx D1 cells, calcium flux, dopamine EC20 potentiation; potentiation, % at 10 µM; 360,000 compounds, 0.036% hits; AID 504651; in the data active means potentiation above about 30%; further: 0% is about no effect
Numbers without * were called inactive; . = no result shown. Hits are enriched below; roughly 4.7% of the tested compounds scored in any of these assays. Unless noted, no stated cut-off is given here; in the data, active means activation above about 30%; inactive means the rest.

SMILES	TRHR enhancer	TRHR agonist	D1 antag	D1 ag	D1 potentiator
O=C(CN1CCC(n2nnc3cc(F)ccc32)CC1)Nc1ccccc1N1CCOCC1	-1	-2	-71*	1	-8
CCc1ccc2ncc(S(=O)(=O)c3ccc(Cl)cc3)c(N3CCN(CC)CC3)c2c1	15	0	-8	-1	-7
COc1ccc(CCNC(=O)CSc2nc(O)c(CCC(C)C)c(=O)[nH]2)cc1OC	2	0	2	0	-11
CN(C)c1ccc(C(=O)/C=C/c2ccc(Br)cc2)cc1	-5	0	-33*	5	-4
Cc1ccc(S(=O)(=O)c2cc3ccccc3oc2=O)cc1	-9	-2	-4	2	-7
CC(NC(=O)c1noc2c1CCCCC2)c1ccccc1 (stereo not given)	30*	2	-2	1	1
CN(Cc1ccccc1)C(=O)CN1C(=O)NC2(CCCC2)C1=O	5	0	7	-1	-11
COC(=O)c1ccc(N=C2SCC(=O)N2C)cc1	37*	0	-9	1	-18
CCOC(=O)c1c(-c2ccccc2)csc1NC(=O)/C(C#N)=C/c1ccc(OC)c(OC)c1	4	1	1	9	-4
CC(=O)c1cccc(NC(=O)c2oc(=O)c3ccccc3c2-c2ccccc2)c1	-16	1	-43*	5	-2
COc1ccc(-c2noc(CCCC(=O)NC3CCCCC3)n2)cc1OC	-3	0	-2	3	7
O=C(NC1=C(Nc2ccc(Cl)cc2)C(=O)c2ccccc2C1=O)c1ccccc1	-4	0	14	0	3
O=C(O)CC/C(=C\c1ccc(N2CCOCC2)c([N+](=O)[O-])c1)c1nc2ccccc2s1	-4	0	-77*	0	-14
O=C(CCc1ccccc1)NNC(=O)Nc1ccccc1	0	0	2	3	1
CSCCC(NC(=O)c1ccccc1Br)C(=O)NNC(=O)c1ccco1 (stereo not given)	-10	-1	0	-1	5
CCN1CCN(c2ccc(NC(=O)c3ccc(F)cc3)cc2Cl)CC1	1	1	-40*	13	-17
CCOC(=O)C(C)On1c(-c2ccccc2)nc2ccc([N+](=O)[O-])cc21 (stereo not given)	-2	-1	-26	1	-4
O=C(NCCCN1CCCC1=O)c1ccc2c(c1)NC(=O)c1ccccc1S2	0	0	-32*	1	.
CC(=O)c1cccc(Nc2nc(N3CCOCC3)nc(N3CCOCC3)n2)c1	-8	-1	-6	3	1
COCCn1nnnc1CN(CCc1ccccc1)Cc1cc2ccc(C)cc2[nH]c1=O	6	0	-38*	0	-1
CCN(CC)C(=O)CSC(Nc1ccc(F)cc1)=C(C#N)C#N	-2	4	-16	6	0
Cc1ccc(C(=O)N2CC(=O)Nc3ccc(Br)cc3C2c2ccc(F)cc2)cc1C (stereo not given)	5	0	17	3	1
CSc1nc(-c2ccc(Cl)cc2)nc(N)c1C#N	8	0	9	2	3
O=C(NCCc1ccccc1)c1cnc(Cl)c(Cl)c1	-2	0	6	0	4
Cc1nn(C)c(Cl)c1NC(=O)OCc1ccc(Cl)cc1Cl	-7	0	-37*	25	-9
O=C1c2cccnc2C(Nc2ccccc2Br)N1Cc1ccco1 (stereo not given)	0	0	-53*	-3	7
O=C(CSc1cn(CC(=O)N2CCOCC2)c2ccccc12)Nc1ccccc1C(F)(F)F	5	0	-2	2	-3
COc1ccc(NC(=O)CSc2nnc(NC(=O)Nc3ccccc3)s2)c(OC)c1	-1	0	.	-1	-2
Cc1ccc(C)c(Nc2nc3nonc3nc2Nc2cccc(C)c2C)c1	-4	4	-31*	8	-2
Cc1ccc(NC(=O)C2CCCN(c3ncnc4c3nc3n4CCCCC3)C2)cc1F (stereo not given)	3	0	-30	-1	1
